# ST2 IL33 inh: blocks human ST2 binding to IL-33; Q01638; AlphaLISA ST2-Fc/biotin-IL-33 interaction, 1 h; inhibition, % for hits at 17 µM; 2.3% of 78,000 active; in the data active means inhibition above about 30%
# Target sequence (Q01638 whole entry, looked up): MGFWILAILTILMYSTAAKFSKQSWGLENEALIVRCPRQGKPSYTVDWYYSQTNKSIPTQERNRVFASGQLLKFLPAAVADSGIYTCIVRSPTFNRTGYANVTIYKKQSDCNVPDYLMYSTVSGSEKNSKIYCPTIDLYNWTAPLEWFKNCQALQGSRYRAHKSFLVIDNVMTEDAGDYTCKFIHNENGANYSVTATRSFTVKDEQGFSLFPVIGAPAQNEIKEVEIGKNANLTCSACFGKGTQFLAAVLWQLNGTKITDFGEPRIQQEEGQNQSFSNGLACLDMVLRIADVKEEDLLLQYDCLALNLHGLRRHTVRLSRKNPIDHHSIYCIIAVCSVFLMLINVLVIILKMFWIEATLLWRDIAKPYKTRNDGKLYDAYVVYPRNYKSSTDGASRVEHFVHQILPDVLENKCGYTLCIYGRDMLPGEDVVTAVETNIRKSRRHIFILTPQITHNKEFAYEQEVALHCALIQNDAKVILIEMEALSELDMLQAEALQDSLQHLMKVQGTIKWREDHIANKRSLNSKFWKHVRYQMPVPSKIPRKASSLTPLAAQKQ
# * hit, by the source's call; i = inactive; ! = not confirmed by another sample. Only a selection was taken, and hits are over-represented in it overall.
SMILES,ST2 IL33 inh
O=c1oc(/C=C/c2cccs2)nc2sc3c(c12)CCCC3,i
CCOC(=O)Oc1ccc2c(c1)oc(=O)c1ccccc12,i
O=C(NCc1ccc(F)cc1)C1CCN(c2ccc(-c3cccs3)nn2)CC1,i
Nc1ccc(-c2ccc(F)cc2Cl)cn1,35%*
Cc1cc(NC(=O)c2ccccc2Br)nc2c1c(=O)oc1ccccc12,i
CC1CCN(Cc2cc(Cn3ccnc3)c3cccnc3c2O)CC1,51%*
O=C(Nc1ccccc1Cl)c1cc2ccccc2oc1=O,i
CCC(=O)N1CCc2cc(S(=O)(=O)NCC(=O)NC3CCCC3)ccc21,i
CCn1ccnc1CN(C)C(C)C(=O)N(C)C (stereo unspecified),i
CCC(CC)C(=O)Nc1ccc(Nc2nc(C)cc(Nc3ccc(OC)cc3)n2)cc1,39%*
COc1ccc(-c2csc(/C(C#N)=C/c3ccc(Br)o3)n2)cc1,42%*
CCC(=O)N1CCc2cc(Br)cc(S(=O)(=O)CCC(=O)N3CCCCCC3)c21,i
C=C(C)Cn1c(=O)c2c(nc3n2CCN3c2ccc(C)c(C)c2)n(C)c1=O,i
Cc1ccc(/C=C/NC(=O)c2ccco2)cc1C,31%*
O=C(C1CCCN1S(=O)(=O)c1cccc2nsnc12)N1CCCc2ccccc21 (stereo unspecified),i
CN(C)S(=O)(=O)N1CCc2[nH]nc(-c3cccc4ccccc34)c2C1,i
COCCN1C(=O)c2cc(C(=O)Nc3cc(F)ccc3F)ccc2C1Nc1cc(F)ccc1F (stereo unspecified),i
Cc1nn(C)c(N2CCOCC2)c1CN(C)Cc1[nH]c2ccccc2c1C,i
CC(C)(C)c1ccc2c(c1)CN(C1CCCCC1)CO2,i
COc1ccc(NC(=O)c2noc3c2CCCCC3)cc1,i
COc1ccc2c(c1)N(C(=O)C(C)N1C(=O)c3ccccc3C1=O)C(C)(C)C=C2C (stereo unspecified),i
CC(=O)N1/C(=C/c2ccc([N+](=O)[O-])cc2)C(=O)c2ccccc21,51%*
O=C1C(=O)N(CCN2CCOCC2)C(c2ccc([N+](=O)[O-])cc2)C1=C(O)c1ccccc1 (stereo unspecified),i
Cc1ccc(C2(c3noc(COc4cccc(O)c4)n3)CCCC2)cc1,i
CC1(C)CC(OC(=O)CC#N)CC(C)(C)N1,i
SMILES,ST2 IL33 inh
CC(C)C(Nc1ccc(C(F)(F)F)cc1[N+](=O)[O-])C(=O)O (stereo unspecified),i
Cc1ccc(OCc2cc(=O)n3oc(C)cc3n2)c(NC(=O)C2CCCCC2)c1,i
CCCCOc1ccc(C2C(C#N)=C(N)OC3=C2C(=O)CCC3)cc1 (stereo unspecified),i
CCOc1ccc(NC2SC(=O)N(Cc3cccc(C(=O)OC)c3)C2=O)cc1 (stereo unspecified),i
Cc1cccc(C(=O)N2C(C)CCCC2C)c1 (stereo unspecified),i
CC(=O)C1=C(O)C(=O)N(CCCN2CCOCC2)C1c1ccccc1[N+](=O)[O-] (stereo unspecified),i
COc1ccc(N=C2SCC(=O)N2c2ccc(OC)cc2)cc1,i
CN1CCC(n2cnc(-c3ccccc3)c2-c2cccc3cccnc23)CC1,30%*
COc1cc(O)c2c(=O)c(O[C@@H]3O[C@H](CO[C@@H]4O[C@@H](C)[C@H](O)[C@@H](O[C@@H]5O[C@@H](C)[C@H](O)[C@@H](O)[C@H]5O)[C@H]4O)[C@H](O)[C@H](O)[C@H]3O)c(-c3ccc(O)c(O)c3)oc2c1,i
CC(=O)c1cc2c(N)c(C(=O)c3ccc(Cl)cc3)sc2nc1C,38%*
CCOc1ccc(Br)cc1/C=C1\NC(=O)N(Cc2ccc(Cl)cc2)C1=O,i
CCc1nccn1S(=O)(=O)c1ccc(I)cc1,i
CCN1CCN(c2nc3c(c(=O)n(C)c(=O)n3C)n2CCSc2ncccn2)CC1,i
COc1ccc(NC(=O)c2sc3nc(C)cc(C(F)(F)F)c3c2N)cc1,i
CC1(C)CC(=O)C2=C(C1)Nc1cc(C(=O)c3ccccc3)ccc1NC2c1ccco1 (stereo unspecified),i
Cn1c2c(c(=O)n(C)c1=O)C(c1cccc(F)c1)C1=C(N2)c2ccccc2C1=O (stereo unspecified),i
COc1ccc(N2CCN(Cc3ccc4nonc4c3)C(C)C2)cc1 (stereo unspecified),31%*
COC(=O)C1=C(NC(=O)c2cc(Cl)ccc2Cl)CCS1,i
CC1CCCC(NC(=O)CN2C(=O)/C(=C/c3ccccc3F)Sc3ccccc32)C1C (stereo unspecified),32%*
CC(=O)NC(=O)c1cc2cc(Br)ccc2oc1=Nc1ccccc1F,i
COc1ccc(-c2cc(C(=O)Nc3cc(Br)ccc3O)no2)cc1,35%*
COc1ccc(/C=C2/C(=O)N=C(N)N2C)cc1OC,i
COc1ccc2cc3cc(C(=O)Nc4cc(Cl)ccc4OC)oc3nc2c1,i
COc1ccc(NC(=O)C(NC(=O)C2CCC(C)CC2)C(C)C)cc1OC (stereo unspecified),i
C[C@H]1[C@@H]2[C@@H](O)C([C@H](C)C(=O)N(C)CCC#N)CC[C@@]2(C)CC[C@@H]1NC(=O)c1cncnc1 (stereo partly specified),i
Cc1ccc(C(=O)N2CCCN(C(=O)c3ccc(C)cc3)CC2)cc1,i
CCN(CC)c1ccc(C=Nc2ccc(OC)cc2OC)c(O)c1,35%*
O=C1/C(=C/c2ccccc2O)N=C2CCCCCN12,39%*
O=C1c2c(O)cc(O)cc2OC(c2ccc(O)c(O)c2)C1O (stereo unspecified),i
Cc1nc2nc[nH]n2c(=O)c1NC(=O)Nc1ccc2c(c1)OCCO2,i

# Bioassay records: PubChem BioAssay, Paczesny and Yang Labs, IUPUI and University of Michigan
